Bioassay records as filed in PubChem.
D3 antag: D3 dopamine receptor (human) antagonism; D3R cells, DiscoveRx beta-arrestin luminescence, antagonist mode; hits give low values; max response, negative = inhibition, %; actives 2.5% (n = 360,000); in the data active = max response below about -50%; inconclusive = no clear call, values can overlap the other calls; also: % is scaled to controls: 0 for no effect and ±100 for the full control effect
Target sequence (P35462 whole entry, looked up): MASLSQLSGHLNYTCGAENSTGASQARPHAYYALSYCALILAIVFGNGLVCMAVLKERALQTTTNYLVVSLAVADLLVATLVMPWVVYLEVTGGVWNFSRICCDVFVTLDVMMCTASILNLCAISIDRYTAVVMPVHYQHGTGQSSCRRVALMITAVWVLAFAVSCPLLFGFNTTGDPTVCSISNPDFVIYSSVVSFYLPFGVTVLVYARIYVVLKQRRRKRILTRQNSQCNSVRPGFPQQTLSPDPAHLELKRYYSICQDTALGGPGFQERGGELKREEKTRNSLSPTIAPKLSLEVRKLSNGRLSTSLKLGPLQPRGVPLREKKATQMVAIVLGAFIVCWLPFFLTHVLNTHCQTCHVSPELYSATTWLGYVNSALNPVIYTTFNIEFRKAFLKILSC
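Cells plated overnight at 1500 cells/well, then exposed to library compounds with dopamine controls for 90 minutes at 37 degrees C. DiscoveRx reagent added for 30–60 minutes at room temperature; luminescence read, quantitative HTS format.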
GLP1R cytotox: cytotoxicity counter-screen for GLP-1 receptor inverse agonists. HEK293 cAMP-luciferase reporter cells, luminescence, 24 h. Potency, µM (doses to about 38.3 µM), inactives show at the top dose activity change, negative = inhibition, most hits filed as inhibitors. actives 0.13% (n = 410,000);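 also: loss of luciferase light is scored as toxicity; potency is read from the fitted curve at half-maximal effect; % is scaled to controls: 0 for no effect and ±100 for the full control effect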
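To flag toxic compounds, the library was rerun on cells for 24 hr at 37 deg C and 5% CO2. Viability-linked luminescence was captured 12 min after adding luciferase detection reagent.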
GLP1R ag: agonists of human GLP-1 receptor. Potency, µM (series often up to 45.6 µM), for inactives: at the top dose activation, usual class: activators. actives 0.007% (n = 380,000). P43220. HEK293 GLP-1R CRE-luciferase, luminescence, 4-6 h; cells express a hypersensitive GLP-1R form; also: potency is read from the fitted curve at half-maximal effect; % of control where 0% means no effect
ClpP mod: qHTS Assay for Activators of ClpP. ATP-dependent Clp protease proteolytic subunit (Bacillus subtilis (strain 168)), P80244. purified B. subtilis ClpP, FRET peptide cleavage, 20 min. actives 1.9% (n = 340,000). Potency, µM (top dose mostly 57.5 µM), for inactives: at the top dose activity change, negative = active; active = well fitted falling curve with a large enough effect; inconclusive = small, poorly fitted or top-dose-only effect; inactive = no such curve, though single readings can be large or run the other way; also: potency is read from the fitted curve at half-maximal effect; the source files actives as falling curves though it sought activators and does not explain the sign; nearly all actives have a fitted effect of over 65% in size
Target sequence (P80244 whole entry, looked up): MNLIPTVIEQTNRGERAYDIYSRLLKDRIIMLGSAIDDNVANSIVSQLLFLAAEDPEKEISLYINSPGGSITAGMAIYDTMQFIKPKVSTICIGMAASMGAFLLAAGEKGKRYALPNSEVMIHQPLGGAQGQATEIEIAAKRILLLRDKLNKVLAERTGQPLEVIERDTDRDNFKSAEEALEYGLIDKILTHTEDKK
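FRET quenching reversal measured ClpP activation: 10 microg/mL B. subtilis ClpP at pH 8 with the FRET-FV decapeptide, read at 430 nm after 320 nm excitation. The 20-min minus 0-min signal was scaled between DMSO/no-enzyme wells and ADEP (5.8 microM final).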
GLP1R inv ag: inverse agonists of human GLP-1 receptor; HEK293 GLP-1R CRE-luciferase, luminescence, 24 h; GLP-1R form is constitutively active; AID 624417; Potency, µM (top dose mostly 38.3 µM), for the others: at the highest dose activity change, negative = inhibition, most hits filed as inhibitors; actives 1.6% (n = 410,000); also: potency is read from the fitted curve at half-maximal effect; % is scaled to controls: 0 for no effect and ±100 for the full control effect; nearly all actives have a fitted effect of over 55% in size
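GLP-1R inverse agonism mode: basal reporter luminescence in engineered HEK293 cells measured after one day of compound exposure at 37 deg C, with a 12 min room-temperature detection step.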
D3 ag: D3 dopamine receptor (human) agonism; actives 0.58% (n = 410,000); D3R DiscoveRx beta-arrestin cells, luminescence, 90 min; P35462; max activation, %; in the data active = max activation above about 30%; also: 0% is about no effect
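Agonist-mode cell screen: cells plated at 1500/well and incubated overnight at 37 °C, then exposed to library compounds for 90 min at 37 °C. Detection reagent was added for 30–60 min at room temperature, and luminescence was read.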
* marks the source's active call; other numbers are inactive results; i = inactive; ? = inconclusive; / = no result shown; [ ] = remark or other dose. Rows were chosen to be rich in hits. Some 5.7% of all compounds tested hit in one or more screens of this group. Unless noted, calls follow the shape of the dose curve; as a rule, active = well fitted curve in the direction sought with a large enough effect; inconclusive = small, poorly fitted or top-dose-only effect, or another doubt; inactive = no such curve, though single readings can be large; an effect the other way counts as inactive or inconclusive.

SMILES	D3 antag	GLP1R cytotox	GLP1R ag	ClpP mod	GLP1R inv ag	D3 ag
O=C(Nc1nc(-c2ccc(-c3ccccc3)cc2)cs1)C1CCCO1 (configuration not stated)	-2	1%	-4%	-23%	1%	3
CCOc1ccccc1N1CCN(Cc2cccc(OC)c2OC)CC1	-89*	-14%	5%	-2%	0%	-2
CC1CCN(C(=O)CSc2ccc(-c3ccc(F)cc3)nn2)CC1	-23	6%	-1%	32µM*	?	1
CCOc1ccc(OCC)c(NC(=O)C2CCN(c3nnc(-n4cccc4)s3)CC2)c1	/	-10%	-6%	0%	5%	7
COc1ccc(OCC(O)CN2CCOCC2)cc1 (configuration not stated)	11	6%	-2%	3%	6%	1
O=c1[nH]cnc2sc3c(c12)CCN(Cc1ccccc1)C3	43	2%	-3%	?	-13%	74*
COc1ccc(S(=O)(=O)N2CCCCCC2)cc1N(C)S(=O)(=O)c1ccc(Cl)cc1	-4	-13%	7%	1%	10µM*	-3
CCc1cccc(CC)c1NC(=O)CN1CCN(c2ccccc2)CC1	-76*	-1%	0%	0%	0%	-10
COc1ccc(Nc2nc(Nc3ccc(OC)cc3)nc(-n3[nH]c(=O)c(C)c3C)n2)cc1	-59*	?	2%	-2%	?	-16
Cc1ccc(NC(=O)C(c2ccccc2)C2CCCC2)cc1 (configuration not stated)	5	-15%	-3%	-1%	?	4
COc1ccc(CCNC(=O)c2ccc3c(c2)N=C(C)c2ccccc2S3)cc1OC	/	-5%	3%	0%	-6%	3
CCN1CCc2c(sc(N)c2C#N)C1	-21	3%	1%	28µM*	1%	22
CN(CCc1ccccc1)C(c1cc2ccccc2o1)c1nnnn1C(C)(C)C (configuration not stated)	24	-3%	1%	-1%	?	11
O=C(Nc1ccc2c(c1)OCCO2)C1C(=O)Nc2ccccc2C(=O)N1C1CCCCC1 (configuration not stated)	15	8%	/	-4%	7%	6
COc1ccc(COC[B-](F)(F)F)cc1	4	3%	?	0%	89%	5
CCCCSc1nc2c([nH]1)c(=O)n(C)c(=S)n2C	92	-5%	0%	-5%	6%	10
CCNC(=O)C1(C)CCN(Cc2csc(-c3ccccc3)n2)C1 (configuration not stated)	-113*	-4%	0%	-1%	?	-27
Cc1oc(-c2cccs2)nc1CN1CCN(CC(C)C)C(CCO)C1 (configuration not stated)	-11	6%	8%	/	-23%	-4
COc1ccc(NC(=S)N(CCCN2CCC(C)CC2)Cc2cccs2)cc1Cl	-80*	?	9%	/	?	-24
CCCCn1nnnc1C(c1cc2ccccc2o1)N(Cc1ccccc1)Cc1ccccc1 (configuration not stated)	3	3%	0%	-1%	?	4
COc1ccc(-c2cc(C(F)F)n3ncc(C(=O)N4CCN(C)CC4)c3n2)cc1	?	15%	5%	25µM*	-24%	-1
O=c1[nH]c(NCCCO)nc2c1C1(CCCC1)Cc1ccccc1-2	-30	0%	-2%	14µM*	?	-18
CCOc1ccc(CNCc2c(C(=O)O)n(Cc3ccccc3F)c3cc(OC)ccc23)cc1	/	-1%	/	-23%	7%	-14
O=C(CN1C(=O)COc2ccc(S(=O)(=O)N3CCCCC3)cc21)NCCc1ccc(Cl)cc1	/	1%	/	-1%	9%	-16
COCC(=O)Nc1nc2n(n1)C(c1ccc(OC)cc1)CC(c1ccc(OC)cc1)N2 (configuration not stated)	8	-10%	0%	-2%	0%	2
SMILES	D3 antag	GLP1R cytotox	GLP1R ag	ClpP mod	GLP1R inv ag	D3 ag
O=c1cc(CSc2n[nH]c(-c3ccccc3)n2)[nH]c2ccccc12	/	1%	/	0%	28%	-5
Cc1nn(CCC(=O)NNC(=S)NCC(C)C)c(C)c1Br	-104*	?	-5%	0%	?	-53
COc1cccc(NC(=O)N(CCCN2CCOCC2)C(C)c2cc3ccccc3o2)c1 (configuration not stated)	-70*	-14%	8%	0%	0%	-52
Cc1ccc(C(NC(=O)C2CCN(CCOc3ccc(Cl)cc3)CC2)c2ccccn2)cc1 (configuration not stated)	-94*	-6%	-1%	3%	?	-12
COc1ccc(-n2c(-c3cccc(C)c3[N+](=O)[O-])n[nH]c2=S)cc1	-57*	-8%	-1%	-2%	12%	-12
COc1ccc(CN2CCN(CCc3ccccc3)C(CCO)C2)c(O)c1 (configuration not stated)	-6	0%	11%	/	11µM*	-18
CC(C)NC(=O)C1(C)CCN1C(=O)C1(c2ccccc2)CC1 (configuration not stated)	-17	3%	11%	2%	5%	-6
COc1cc(OC)c2c(-c3ccccc3)cc(=O)oc2c1C(CCN1CCN(c2ccccc2)CC1)c1ccc(N(C)C)cc1 (configuration not stated)	-62*	12%	7%	1%	8%	-4
O=C(Cn1c(=O)sc2ccccc21)NCc1ccccn1	13	-15%	-5%	-2%	-1%	3
Cc1ccc(C(=O)Nc2ccc(Cl)c(-c3nc4ncccc4o3)c2)c(C)c1	/	-16%	/	-16%	?	2
CCCC(=O)O[C@@H]1C[C@@H](C)N(C(=O)c2ccccc2)c2ccc(C)cc21	0	-2%	-1%	26%	10µM*	-2
N#Cc1nc(-c2ccco2)oc1NCCN1CCOCC1	29	-7%	2%	13µM*	10%	8
CN1CCN(C2Cc3ccc(F)cc3Sc3cc(F)c(Cl)cc32)CC1 (configuration not stated)	-105*	?	10%	/	?	-21
Cn1c(=O)oc2cc(S(=O)(=O)N3CCC(C(=O)N4CCN(c5ccccc5F)CC4)CC3)ccc21	/	4%	-2%	0%	0%	2
CC1CC(C)(C)NC(=S)N1CCCC(=O)Nc1ccc(Br)cc1 (configuration not stated)	-19	11µM*	5%	-1%	10µM*	-5
